Assay results: PubChem BioAssay (Tox21)
Values joined by “and” are separate entries in the source; they are usually repeats but may differ in a detail not shown here. Identical values can stand only once. Results filed as inconclusive are left out. Some structures have more than one record in an assay (separate samples or runs), and their calls can disagree. Active and inactive are the calls of the source. Unless noted, calls follow the shape of the dose curve; as a rule, active = well fitted curve in the direction sought with a large enough effect in the repeat runs; inconclusive = weak or mixed curves; inactive = no such curve, though single readings can be large; an effect the other way counts as inactive or inconclusive.

Legend:
[1] = target: Retinoic acid receptor RXR-alpha (Homo sapiens) (UniProt P19793); assay: qHTS assay to identify small molecule agonists of the RXR signaling pathway (AID 1159527; calls by dose curve; also: nearly all actives have a fitted effect of over 35% in size; also: potency is read from the fitted curve at half-maximal effect)
Chain of Retinoic acid receptor RXR-alpha (Homo sapiens) (P19793 whole entry, looked up): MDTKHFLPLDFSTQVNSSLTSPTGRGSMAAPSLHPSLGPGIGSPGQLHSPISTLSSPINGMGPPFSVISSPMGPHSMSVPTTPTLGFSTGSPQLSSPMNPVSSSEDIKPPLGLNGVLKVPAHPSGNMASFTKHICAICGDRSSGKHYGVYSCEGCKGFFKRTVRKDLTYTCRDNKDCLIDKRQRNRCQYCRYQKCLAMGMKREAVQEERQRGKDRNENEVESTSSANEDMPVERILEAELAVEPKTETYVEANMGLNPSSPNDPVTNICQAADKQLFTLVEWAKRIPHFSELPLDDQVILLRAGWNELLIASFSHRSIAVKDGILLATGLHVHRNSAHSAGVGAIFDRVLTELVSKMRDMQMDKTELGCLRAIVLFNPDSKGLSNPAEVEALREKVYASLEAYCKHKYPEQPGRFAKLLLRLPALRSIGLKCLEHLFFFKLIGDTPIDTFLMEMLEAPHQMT
Procedure, shortened: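 Read-out: beta-lactamase FRET ratio (405 nm excitation, 460 and 530 nm emission) after 2 hr substrate loading at room temperature. Cells were RXR-alpha-UAS-bla HEK 293T treated with compounds for 16 hr in 2% charcoal-stripped FBS medium.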

[2] = qHTS assay to identify small molecule agonists of the RXR signaling pathway - cell viability counter screen (AID 1159529); also: nearly all actives have a fitted effect of over 50% in size; also: potency is read from the fitted curve at half-maximal effect
Procedure, shortened: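 HEK 293T RXRa-bla cells, 2% CS-FBS; 5 h settle; cpd 16 h 37 C, 5% CO2; CellTiter-Glo 30 min RT, luminescence. Tetraoctyl ammonium bromide as positive control.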

[3] = qHTS assay to identify small molecule antagonists of the retinoid acid receptor (RAR) signaling pathway - cell viability counter screen (AID 1159551); also: nearly all actives have a fitted effect of over 35% in size
Procedure, shortened: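 Cytotoxicity counter screen: ATP content quantified by CellTiter-Glo luminescence in C3RL4 cells treated 6 hr at 37 C with compound and retinol (1 uM final). Cells plated at 1,000/well and cultured overnight before dosing.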

[4] = qHTS assay to identify small molecule antagonists of the retinoic acid receptor (RAR) signaling pathway (AID 1159552; also: nearly all actives have a fitted effect of over 50% in size; also: potency is read from the fitted curve at half-maximal effect)
Procedure, shortened: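 Cells of the C3RL4 line were seeded, incubated overnight, then dosed with compounds in DMSO followed immediately by retinol (1 uM final). Six hours later luciferase detection reagent went in; signal was measured after 30 min at RT.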

[5] = qHTS assay to identify small molecule agonists of the retinoic acid receptor (RAR) signaling pathway (AID 1159553); also: potency is read from the fitted curve at half-maximal effect
Procedure, shortened: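 Luminescence was measured 30 min after luciferase reagent addition at room temperature. Before that, C3RL4 reporter cells (1,000 per well, plated overnight) were treated with compound for 6 hr at 37 C and 5% CO2.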

[6] = qHTS assay to identify small molecule antagonists of the estrogen related receptor (ERR) signaling pathway - cell viability counter screen (AID 1224818);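 also: series mostly up to about 46 µM; viability measured after 17.5 h of compound exposure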
Procedure, shortened: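 Cytotoxicity counter screen: fluorescence from CellTiter-Fluor, added after 17.5 h compound exposure at 37 C and read 30 min later. ERR cell line seeded at 2,000 cells/well, preincubated 6 h before dosing.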

[7] = qHTS assay to identify small molecule antagonists of the estrogen related receptor signaling pathway with the pleiotropic PPARgamma coactivator (PGC) cell viability counter screen (AID 1224822; also: series mostly up to about 46 µM)
Procedure, shortened: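 Viability counter-screen read by fluorescence intensity after 30 min with CellTiter-Fluor at 37 C; PGC/ERR reporter cells were exposed to compounds for 17.5 h at 37 C following a 6 h preincubation.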

[8] = qHTS assay to identify small molecule agonists of the estrogen related receptor (ERR) signaling pathway (AID 1224820)
Procedure, shortened: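 An ERR cell line provided by NTP was seeded at 2,000 cells per well and allowed to settle for 6 h before compounds in DMSO were added. After 18 h at 37 C, luciferase activity was measured by One-Glo luminescence.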

[9] = qHTS assay to identify small molecule antagonists of the estrogen related receptor (ERR) signaling pathway (AID 1224819; also: nearly all actives have a fitted effect of over 50% in size; also: potency is read from the fitted curve at half-maximal effect)
Procedure, shortened: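 LOPAC library screened for antagonism as reduced One-Glo luminescence in ERR reporter cells (2,000/well). Compounds were added after 6 h pre-incubation and left 18 h at 37C; reading followed a 30 min room-temperature reagent step.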

[10] = test system: estrogen-related receptor alpha (ERRalpha) with PGC-1alpha coactivator, human; assay: qHTS assay to identify small molecule antagonists of the estrogen related receptor signaling pathway with the pleiotropic PPARgamma coactivator (PGC) (AID 1224821; calls by dose curve;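 also: series mostly up to about 46 µM; lower luminescence signal means antagonism of PGC/ERR signalling; nearly all actives have a fitted effect of over 50% in size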)
Procedure, shortened: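 A PGC/ERR cell line supplied by NTP is seeded, allowed 6 h at 37 C, and treated with test compounds in DMSO for 18 h. Signal is then measured as luciferase luminescence using One-Glo.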

Measured: Potency

Cc1c(C(N)=O)cc([N+](=O)[O-])cc1[N+](=O)[O-]
inactive: [1] | [2] | [3]

CCCC(=O)O
inactive: [1] | [2] | [3] | [4]

CC(CCC(=O)O)(c1ccc(O)cc1)c1ccc(O)cc1
inactive: [1] | [2] | [3]

OCCO
inactive: [1] | [2] | [3]

CC(=O)CC/C=C(\C)CCC=C(C)C
inactive: [1] | [2] | [3]

CC(C)CC(C)(O)C#CC(C)(O)CC(C)C (stereo not drawn)
12.1 µM (active) and inactive: [1]
inactive: [2] | [3]

c1ccc2c(c1)Oc1ccccc1S2
inactive: [1] | [2] | [3]

CC1=CCC(C(C)(C)O)CC1 (stereo not drawn)
inactive: [1] | [2] | [3]

COC(=O)c1ccccc1
inactive: [1] | [2] | [3]

O=S(=O)(O)c1ccc(O)cc1
inactive: [1] | [2] | [3]

CCCc1c(OCCCCc2nn[nH]n2)ccc(C(C)=O)c1O
inactive: [2] | [3]
active: [1] 54.9 µM and 23.9 µM

CCOCCOCCO
inactive: [1] | [2] | [3]

CCCCOCCOCCO
inactive: [1] | [2] | [3] | [4]

COc1ccccc1/C=C/C=O
inactive: [1] | [2] | [3]

CC(C)Oc1ccc2c(=O)c(-c3ccccc3)coc2c1
inactive: [1] | [2] | [3]

COC(=O)CCC(=O)OC
inactive: [1] | [2] | [3]

COC(=O)Nc1nc2ccc(S(=O)c3ccccc3)cc2[nH]1 (stereo not drawn)
inactive: [1] | [2] | [3]

CC(C)OC=O
inactive: [1] | [2] | [3] | [4]

CC(C)=CCC/C(C)=C\CO
inactive: [1] | [2] | [3]

OC(CCl)CCl
inactive: [1] | [2] | [3]

c1ccncc1
inactive: [1] | [2] | [3]

Nc1ccc(S(=O)(=O)Nc2cnc3ccccc3n2)cc1
inactive: [1] | [2] | [3]

CC(=O)C1(C)CC2=C(CCCC2(C)C)CC1C (stereo not drawn)
inactive: [1] | [2] | [3]

O=CCCCC=O
inactive: [1] | [2] | [3]

CCCCCCCCCCCO
inactive and 3.89 µM (active): [1]
inactive: [2] | [3] | [4]

CCCCOCCOCCOCCO
inactive: [1] | [2] | [3]

COc1c(Cl)c(Cl)c(Cl)c(Cl)c1Cl
inactive: [1] | [2] | [3]

c1ccc2c(c1)c1cccc3ccc4cccc2c4c31
43.4 µM (active) and inactive: [1]
inactive: [2] | [3]

NNc1ccc(C(=O)O)cc1
inactive: [2] | [3]
active: [1] 49.5 µM

C/C=C/C(=O)O
inactive: [1] | [2] | [3]

CC1=CC2C3CC(C=C3C)C2C1 (stereo not drawn)
inactive: [1] | [2] | [3]

CCCCC/C=C/C=C/C=O
inactive: [1] | [2] | [3]

Nc1ncnc2nc[nH]c12
inactive: [1] | [2]

C=C(C)C1CC=C(C)CC1 (stereo not drawn)
inactive: [1] | [2] | [3]

CCC(C)(O)CCCC(C)C (stereo not drawn)
inactive: [1] | [2] | [3] | [4]

CCCCC(CC)COP(=O)(OCC(CC)CCCC)OCC(CC)CCCC (stereo not drawn)
inactive: [1] | [2] | [3]

c1ccc(Nc2ccccc2)cc1
inactive: [1] | [2] | [3]

CC(C)OB(OC(C)C)OC(C)C
inactive: [1] | [2] | [3]

Cc1cccc(C(=O)O)c1
inactive: [2] | [3] | [4]
active: [1] 27.5 µM

Clc1nc(Cl)c(Cl)c(Cl)c1Cl
inactive: [1] | [2] | [3] | [4] | [5]

COc1ccc(OC)c(C(O)CNC(=O)CN)c1 (stereo not drawn)
inactive: [1] | [2] | [3] | [4] | [5]

CN(C)c1nc(N(C)C)nc(N(C)C)n1
inactive: [1] | [2] | [3] | [5] | [6] | [7]

OC[C@H]1O[C@@H]2O[C@H]3[C@H](O)[C@@H](O)[C@@H](O[C@H]4[C@H](O)[C@@H](O)[C@@H](O[C@H]5[C@H](O)[C@@H](O)[C@@H](O[C@H]6[C@H](O)[C@@H](O)[C@@H](O[C@H]7[C@H](O)[C@@H](O)[C@@H](O[C@H]8[C@H](O)[C@@H](O)[C@@H](O[C@H]1[C@H](O)[C@H]2O)O[C@@H]8CO)O[C@@H]7CO)O[C@@H]6CO)O[C@@H]5CO)O[C@@H]4CO)O[C@@H]3CO
inactive: [1] | [3] | [4]
21.9 µM (active) and inactive: [2]

CCCCC(CC)COC(=O)c1ccc(N(C)C)cc1 (stereo not drawn)
inactive: [1] | [2] | [3] | [4] | [5]

Cc1cccc([N+](=O)[O-])c1C
inactive: [1] | [2] | [3] | [4] | [5]

CCC(C)CO (stereo not drawn)
inactive: [1] | [2] | [3] | [4] | [5]

Oc1ccc(O)cc1
inactive: [1] | [2] | [5] | [6] | [7]
active: [4] 17.1 µM and 24.3 µM and 10.6 µM

CCC(C)OC(=O)c1ccc(O)cc1 (stereo not drawn)
inactive: [1] | [2] | [3]
active: [5] 61.1 µM

CCCCC(CC)COCC1CO1 (stereo not drawn)
inactive: [1] | [2] | [3] | [4]

Cc1ncc[nH]1
inactive: [1] | [2] | [3] | [4] | [5]

O=C=Nc1ccc(Cc2ccc(N=C=O)cc2)cc1
inactive: [1] | [2] | [3] | [5]

O=CCc1ccccc1
inactive: [1] | [2] | [3] | [4]

CCCCNS(=O)(=O)c1ccccc1
inactive: [1] | [2] | [3] | [5]

CC(=O)c1ccccn1
inactive: [1] | [2] | [3] | [5]

CCC(C)c1ccccc1O (stereo not drawn)
inactive: [1] | [2] | [3] | [5]

C=C(C)C(=O)OCCOC(=O)C(=C)C
inactive: [1] | [2] | [3] | [4] | [5]

Brc1cc(Oc2cc(Br)c(Br)c(Br)c2Br)c(Br)c(Br)c1Br
inactive: [1] | [3] | [4] | [5]
1.39 µM (active) and inactive: [2]

CCCCCCCCCC(=O)OC
inactive: [1] | [2] | [3] | [4]

c1ccc2cc(Nc3ccc(Nc4ccc5ccccc5c4)cc3)ccc2c1
inactive: [1] | [2] | [3] | [5]

Cn1cnc([N+](=O)[O-])c1Sc1ncnc2nc[nH]c12
inactive: [1] | [2] | [3] | [5] | [8] | [7]

C[Si](C)(C)O[Si](C)(C)C
inactive: [1] | [2] | [3] | [5]

O=C(c1ccccc1)c1ccccc1O
inactive: [1] | [2] | [3] | [4] | [5]

Nc1ccc(Cl)cc1Cl
inactive: [1] | [2] | [3] | [5]

O=P(O)(O)O
inactive: [1] | [2] | [3] | [5]

Cc1ccc2c(n1)Oc1ccc(C(C)C(=O)OCC(=O)N(C)C)cc1C2 (stereo not drawn)
inactive: [1] | [2] | [3] | [4]

O=[N+]([O-])c1ccc2c(c1)Cc1ccccc1-2
inactive: [1] | [2] | [3] | [4] | [5]

CN1C(C(=O)Nc2ccccn2)=C(O)c2ccccc2S1(=O)=O
not listed: [8] | [9] | [10]
inactive: all other assays above

CC(C(=O)O)c1cccc(C(=O)c2ccccc2)c1 (stereo not drawn)
not listed: [5]
inactive: all other assays above

Cc1[nH]c(=O)c(C#N)cc1-c1ccncc1
not listed: [8] | [9] | [10]
inactive: all other assays above

C#C[C@]1(O)CC[C@H]2[C@@H]3CCc4cc(OC)ccc4[C@H]3CC[C@@]21C
inactive: [1] | [2] | [3] | [4] | [5]

C[C@]12CCC(=O)C=C1CC[C@@H]1[C@@H]2C(=O)C[C@@]2(C)[C@H]1CC[C@]2(O)C(=O)CO
inactive: [1] | [2] | [3] | [4] | [6] | [7]

O=Cc1ccccc1O
inactive: [1] | [2] | [3] | [4]

CC(C)=CCCC(C)CCO (stereo not drawn)
inactive: [1] | [2] | [3] | [5]

COc1ccc(C(=O)CC(=O)c2ccc(C(C)(C)C)cc2)cc1
inactive: [1] | [2] | [3] | [4]

O=C(OCc1ccccc1)c1ccccc1O
active: [5] 9.62 µM
inactive: [1] | [2] | [3] | [4]

c1cc(-c2ccncc2)ccn1
inactive: [1] | [2] | [3] | [5]

C=CC(C)(CCC=C(C)C)OC(C)=O (stereo not drawn)
inactive: [1] | [2] | [3] | [4] | [5]

NC=O
inactive: [1] | [2] | [3] | [4] | [5]

Nc1ncn([C@@H]2O[C@H](CO)[C@@H](O)[C@H]2O)c(=O)n1
active: [9] 0.619 µM

Cc1c(OCC(F)(F)F)ccnc1CS(=O)c1nc2ccccc2[nH]1 (stereo not drawn)
inactive: [9]
